In experiment [1] the test system is Wnt5a (protein binding on small-molecule microarray). As to the kind of experiment: small molecules binding Wnt5a protein – biophysical, small-molecule microarray, 635/667 nm fluorescence, primary screen (AID 1142).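 Further: fluorescence read at 667 nm with signal to noise per printed feature.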 The note with it: 635 nm fluorescence, higher = more signal.
The nature of experiment [2]: ATP-based viability of Huh7 replicon cells – cell-based, CellTiter-Glo luminescence, basal, 48 h, cytotoxicity control for HCV replication inhibitor project, primary screen (AID 1143).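 Further: Huh7 hepatoma cells carrying a hepatitis C replication reporter with no stimulus; test concentration not given here.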 The following applies: higher = more signal, called active from +8 up or from −8 down.
The nature of experiment [3]: Pseudomonas biofilm growth suppression – PAO1 strain, BacTiter-Glo luminescence, LB-PBS, primary screen (AID 1144). The note with it: P. aeruginosa PAO1 biofilm, 12 h, higher = more signal.
A short description of experiment [4]: basal CRE-LacZ reporter activity in PC12 – cell-based, unstimulated, primary screen (AID 1145). The following applies: no forskolin, luminescence, 4.5 h, higher = more signal, called active from +8 up or from −8 down.
The nature of experiment [5]: forskolin-driven CRE-LacZ activity in PC12 – cell-based, CRE-LacZ reporter, forskolin-stimulated, primary screen (AID 1146).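 Further: PC12 cells with 6xCRE LacZ reporter stimulated by forskolin 10 µM; beta-galactosidase reporter signal reflecting CREB driven transcription.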 The note with it: luminescence, 4.5 h, higher = more signal, called active from +8 up or from −8 down.
Experiment [6] has as its target Streptavidin (Streptomyces avidinii) (UniProt P22629). Nature of the experiment: compounds binding control protein streptavidin – biophysical, small-molecule microarray, 635/667 nm fluorescence, artefact control for SMM compound annotation, primary screen (AID 1147).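 Further: signal reflects streptavidin binding to arrayed compounds as a control protein.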 The note with it: higher = more signal.
Experiment [7] in a line: probe aInhba binding on compound microarray – biochemical, small-molecule microarray, 635/667 nm fluorescence, primary screen (AID 1148).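 Further: score merges 667nm spot fluorescence with signal-to-noise for antibody binding to printed compounds.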 The following applies: higher = more signal.
Experiment [8] addresses Torsin-1A (Homo sapiens) (UniProt O14656). Nature of the experiment: TOR1A wild-type binding on microarray – cell lysate, small-molecule microarray, lysate, 635/667 nm, primary screen (AID 1149). The note with it: COS7 hTOR1A-WT lysate, 635 nm fluorescence, higher = more signal.
For experiment [9] the target is unchanged. Nature of the experiment: torsin A mutant lysate binding on microarrays – cell lysate, small-molecule microarray, COS7 lysate, 635/667 nm fluorescence, primary screen (AID 1150).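 Further: score pools 667 nm emission and signal to noise measuring lysate protein binding.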 The following applies: COS7 hTOR1A mutant lysate, 635 nm fluorescence, higher = more signal.
The subject of experiment [10] is Sonic hedgehog protein (Shh). As to the kind of experiment: Sonic hedgehog microarray binding compounds – biochemical, small-molecule microarray, 635/667 nm fluorescence, primary screen (AID 1151).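 Further: Shh protein binding to compounds spotted on small-molecule microarray slides; score combines spot fluorescence intensity with signal-to-noise across triplicate slides.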 The note with it: 635 nm fluorescence, higher = more signal.
Experiment [11] in a line: optical density shifts of acrAB sulA E. coli – strain DRC41, OD650, 48 h, E. coli filamentation inducer project, primary screen (AID 1152).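 Further: E. coli MC1000 strain DRC41 lacking acrAB efflux pump and sulA.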 The following applies: higher = more signal, called active from +8 up or from −8 down.
Experiment [12] is described as follows: probe aLefty1 binding on compound microarray – biochemical, small-molecule microarray, 635/667 nm fluorescence, primary screen (AID 1153).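 Further: score merges spot fluorescence with signal-to-noise ratio from the scanned slide images.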 The following applies: higher = more signal.
The nature of experiment [13]: plasmodial surface anion channel blockers, osmotic lysis – cell-based, P. falciparum Indochina, OD700, 1 h, primary screen (AID 1154). The following applies: P. falciparum Indochina infected RBC osmotic lysis, higher = more signal, called active from +8 up or from −8 down.
A short description of experiment [14]: plasmodial surface anion channel blockers, osmotic lysis – cell-based, P. falciparum Indochina, OD700, 2 h, primary screen (AID 1155).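 Further: lysis reports solute entry through the parasite surface anion channel PSAC.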 The following applies: P. falciparum Indochina infected erythrocytes, higher = more signal, called active from +8 up or from −8 down.
Experiment [15] in a line: changes in parasitized red cell lysis, either direction – P. falciparum Indochina, OD700, 3 h, PSAC antagonist project, primary screen (AID 1156). The note with it: P. falciparum-infected erythrocytes, osmotic lysis, higher = more signal, called active from +8 up or from −8 down.
A short description of experiment [16]: plasmodial surface anion channel blockers, osmotic lysis – cell-based, P. falciparum Indochina, OD700, 18 h, primary screen (AID 1157). The note with it: P. falciparum Indochina infected erythrocytes, osmotic lysis OD700, 18 h; higher = more signal, called active from +8 up or from −8 down.
Experiment [17] can be described thus: S6 kinase pathway phospho-S6 level changes – cell-based, A549, cytoblot, luminescence, serum-stimulated, primary screen (AID 1158).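 Further: serum-stimulated A549 lung adenocarcinoma cells; signal is phosphorylated S6 detected by cytoblot immunostaining with HRP secondary.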 The note with it: 5 h, higher = more signal.
For experiment [18], the target named is NADPH oxidase 2 (Homo sapiens) (UniProt P04839). As to the kind of experiment: compounds shifting NOX2 Amplex Red fluorescence – cell-based, HEK293-NOX2, PMA-stimulated, NOX inhibitor project, primary screen (AID 1159). Further: test concentration not given here. The following applies: 45 min, higher = more signal, called active from +8 up or from −8 down.
Sequence of NADPH oxidase 2 (Homo sapiens) (P04839 whole entry, looked up): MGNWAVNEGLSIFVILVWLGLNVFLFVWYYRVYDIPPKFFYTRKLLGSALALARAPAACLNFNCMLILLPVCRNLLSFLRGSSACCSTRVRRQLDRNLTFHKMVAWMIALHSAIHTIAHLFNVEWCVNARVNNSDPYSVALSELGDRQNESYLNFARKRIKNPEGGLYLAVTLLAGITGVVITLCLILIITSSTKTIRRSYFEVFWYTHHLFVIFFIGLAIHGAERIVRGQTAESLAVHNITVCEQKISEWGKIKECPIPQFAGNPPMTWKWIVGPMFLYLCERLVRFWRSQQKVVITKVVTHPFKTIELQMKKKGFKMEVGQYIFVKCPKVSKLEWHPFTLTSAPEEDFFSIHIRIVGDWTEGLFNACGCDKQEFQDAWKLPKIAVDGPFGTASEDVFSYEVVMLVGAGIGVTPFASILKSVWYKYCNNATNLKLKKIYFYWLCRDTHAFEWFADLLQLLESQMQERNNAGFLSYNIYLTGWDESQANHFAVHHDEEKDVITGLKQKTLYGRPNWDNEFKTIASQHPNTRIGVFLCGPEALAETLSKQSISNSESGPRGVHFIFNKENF
Experiment [19] addresses NADPH oxidase 4 (Homo sapiens) (UniProt Q9NPH5). Nature of the experiment: compounds shifting NOX4 Amplex Red fluorescence – cell-based, HEK293-NOX4, tetracycline-induced, NOX inhibitor project, primary screen (AID 1160). The note with it: HEK293-NOX4, Amplex Red H2O2 fluorescence, 45 min; higher = more signal, called active from +8 up or from −8 down.
Experiment [20] addresses NADPH oxidase 5 (Homo sapiens) (UniProt Q96PH1). Nature of the experiment: compounds shifting NOX5 Amplex Red fluorescence – cell-based, HEK293-NOX5, NOX inhibitor project, primary screen (AID 1161). The note with it: HEK293-NOX5, ionomycin, 45 min, higher = more signal.

Activity calls are given as the source filed them. Unless noted, how the calls were made is not given here.

Sequence of NADPH oxidase 4 (Homo sapiens) (Q9NPH5 whole entry, looked up): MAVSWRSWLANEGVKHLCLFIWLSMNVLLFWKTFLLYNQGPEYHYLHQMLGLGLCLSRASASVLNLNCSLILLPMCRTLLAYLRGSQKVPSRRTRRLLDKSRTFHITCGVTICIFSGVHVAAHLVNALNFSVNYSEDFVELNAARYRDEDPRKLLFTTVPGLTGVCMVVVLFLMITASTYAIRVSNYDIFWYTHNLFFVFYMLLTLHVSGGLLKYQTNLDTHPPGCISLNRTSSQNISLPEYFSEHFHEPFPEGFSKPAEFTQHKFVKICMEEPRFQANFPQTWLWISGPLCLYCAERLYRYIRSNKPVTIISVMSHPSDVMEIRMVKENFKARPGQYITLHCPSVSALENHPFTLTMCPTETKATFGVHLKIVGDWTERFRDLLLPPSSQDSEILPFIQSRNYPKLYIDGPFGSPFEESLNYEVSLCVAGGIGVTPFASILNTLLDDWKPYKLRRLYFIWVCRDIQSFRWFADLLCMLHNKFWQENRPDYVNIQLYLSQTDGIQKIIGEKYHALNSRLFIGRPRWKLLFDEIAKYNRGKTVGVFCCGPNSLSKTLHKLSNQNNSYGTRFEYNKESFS
Sequence of Streptavidin (Streptomyces avidinii) (P22629 whole entry, looked up): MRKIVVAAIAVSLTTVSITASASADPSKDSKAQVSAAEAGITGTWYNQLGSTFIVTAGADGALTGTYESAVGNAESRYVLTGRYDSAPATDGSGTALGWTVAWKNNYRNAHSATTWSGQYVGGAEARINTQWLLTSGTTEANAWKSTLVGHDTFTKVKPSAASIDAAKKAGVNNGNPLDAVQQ
Sequence of NADPH oxidase 5 (Homo sapiens) (Q96PH1 whole entry, looked up): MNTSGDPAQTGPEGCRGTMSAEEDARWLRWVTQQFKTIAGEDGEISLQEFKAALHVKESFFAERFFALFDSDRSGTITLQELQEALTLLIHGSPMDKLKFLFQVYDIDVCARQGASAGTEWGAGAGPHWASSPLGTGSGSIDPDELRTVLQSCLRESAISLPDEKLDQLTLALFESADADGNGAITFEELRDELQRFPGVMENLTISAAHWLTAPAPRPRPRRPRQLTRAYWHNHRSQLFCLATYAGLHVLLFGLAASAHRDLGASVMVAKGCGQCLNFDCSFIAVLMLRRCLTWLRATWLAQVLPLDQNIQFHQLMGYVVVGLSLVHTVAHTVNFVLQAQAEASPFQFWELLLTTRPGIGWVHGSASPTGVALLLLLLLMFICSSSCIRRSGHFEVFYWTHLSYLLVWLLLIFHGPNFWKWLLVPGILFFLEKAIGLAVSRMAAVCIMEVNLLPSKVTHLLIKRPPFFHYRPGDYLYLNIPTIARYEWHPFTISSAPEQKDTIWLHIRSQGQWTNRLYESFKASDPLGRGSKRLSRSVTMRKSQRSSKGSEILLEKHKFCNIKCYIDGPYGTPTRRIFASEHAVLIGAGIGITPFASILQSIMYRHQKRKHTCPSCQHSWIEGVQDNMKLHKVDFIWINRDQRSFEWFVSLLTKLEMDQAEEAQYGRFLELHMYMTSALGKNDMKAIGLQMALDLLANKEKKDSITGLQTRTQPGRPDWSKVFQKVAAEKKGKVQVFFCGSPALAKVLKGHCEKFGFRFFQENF
Sequence of Torsin-1A (Homo sapiens) (O14656 whole entry, looked up): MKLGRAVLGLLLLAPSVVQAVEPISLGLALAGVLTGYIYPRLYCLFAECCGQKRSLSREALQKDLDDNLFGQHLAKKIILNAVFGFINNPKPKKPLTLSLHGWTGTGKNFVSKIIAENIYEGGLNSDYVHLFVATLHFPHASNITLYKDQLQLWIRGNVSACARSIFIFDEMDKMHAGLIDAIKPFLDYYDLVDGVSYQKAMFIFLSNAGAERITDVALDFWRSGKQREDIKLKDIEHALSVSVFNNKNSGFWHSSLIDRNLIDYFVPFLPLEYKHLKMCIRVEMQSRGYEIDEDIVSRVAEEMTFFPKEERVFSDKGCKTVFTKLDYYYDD

Take `C[C@H]1CC[C@H]2C(=O)OC(COc3ccc(C(C)(C)C)cc3)CN2[C@@H]1c1ccc(Br)cc1` (stereo not given in full): the composite z-score in [1] was 0.253; in experiment [6], 0.468; in [7] it was -0.176; in the experiment with Torsin-1A (Homo sapiens) [8], 0.213; with Torsin-1A (Homo sapiens) [9], 0.179; in experiment [10], 0.0438. In [12], this compound gave a composite z-score of -0.103. The z-score is -0.259 (inactive) in experiment [2]; -1.12 (inactive) in experiment [3]; 2.36 (inactive) in experiment [4]; -1.04 (inactive) in experiment [5]; 0.786 (inactive) in experiment [11]; 1.39 (inactive) in experiment [13]. Further, the z-score was 0.0974 (inactive) in experiment [14]; -1.24 (inactive) in experiment [15]; 0.0011 (inactive) in experiment [16]; 0.0307 in experiment [17]; 0.426 (inactive) in experiment [18]; 0.317 (inactive) in experiment [19]. Besides, the z-score in experiment [20] is 0.671.

For the compound `CC(=O)OC[C@H]1O[C@H](CCON=C(C)CCN2CCCc3nc(C)c(C)cc32)C=C[C@@H]1OC(C)=O`, the composite z-score in experiment [1] amounted to 0.166; in experiment [6], 0.426; in experiment [7], 0.0973; in the experiment with Torsin-1A (Homo sapiens) [8] it was 0.946; with Torsin-1A (Homo sapiens) [9], 1.17; in experiment [10] it was 1. The composite z-score in experiment [12] amounted to 0.0861. The z-score in [2] is 0.271 (inactive); in experiment [3], -0.181 (inactive); in [4], 0.322 (inactive); in experiment [5], 0.469 (inactive); in experiment [11], 0.198 (inactive); in [13], 2.13 (inactive). Also, the z-score in experiment [14] is 1.25 (inactive); in experiment [15] it was 0.872 (inactive); in experiment [16], 0.489 (inactive); in experiment [17] it was -1.17; in experiment [18] it was 0.152 (inactive); in experiment [19] it was 0.11 (inactive). In addition, the z-score in experiment [20] came out at 0.207.

On to `CCN1C(=O)[C@H]2[C@@H]3C(=CC[C@H]2C1=O)C(=O)[C@H]1O[C@H]1[C@H]3O`, for which the composite z-score in experiment [1] was 0.116; in experiment [6], 0.49; in [7], -0.183; with Torsin-1A (Homo sapiens) [8], 0.734; in the experiment with Torsin-1A (Homo sapiens) [9], 0.348; in experiment [10] it was 1.64. Besides, the composite z-score in experiment [12] is -0.214. Moreover, the z-score was -5.2 (inactive) in experiment [2]; 1.41 (inactive) in [3]; 2.79 (inactive) in experiment [4]; 21.9 (active) in [5]; -1.08 (inactive) in [11]; 1.17 (inactive) in experiment [13]. Further, the z-score in experiment [14] was 0.497 (inactive); in [15] it was 0.244 (inactive); in experiment [16], 0.282 (inactive); in experiment [17], -0.383; in experiment [18], 0.428 (inactive); in experiment [19], -1.86 (inactive). Besides, the z-score in [20] was found to be 0.121.

For `CO[C@H]1COC(=O)[C@H](C)COC(=O)[C@@H](OCc2ccccc2)C=C[C@@H]1C`, the composite z-score in experiment [1] is -0.19; in experiment [6] it was -0.316; in [7] it was -0.273; in the experiment with Torsin-1A (Homo sapiens) [8], 0.489; with Torsin-1A (Homo sapiens) [9], 0.214; in [10], 0.307. The compound further came in with a composite z-score in experiment [12] of -0.193. Further, the z-score in experiment [2] was -0.108 (inactive); in experiment [3], -0.462 (inactive); in [4] it was -0.745 (inactive); in [5], -0.786 (inactive); in experiment [11] it was 0.623 (inactive); in [13], 0.345 (inactive). Further, the z-score in [14] is 0.0669 (inactive); in experiment [15], -0.258 (inactive); in [16], 0.0584 (inactive); in experiment [17] it was 0.893; in experiment [18], -0.596 (inactive); in experiment [19] it was 0.603 (inactive). Besides, the z-score in experiment [20] stood at 0.214.

As for `O=C1C=C[C@@H](O)[C@@H]2[C@@H]3C(=O)N(C4CCCCC4)C(=O)[C@@H]3CC[C@@H]12`, the composite z-score in [1] was 0.474; in experiment [6], -0.748; in experiment [7], 0.177; with Torsin-1A (Homo sapiens) [8], 0.54; with Torsin-1A (Homo sapiens) [9], 0.595; in experiment [10], 0.781. For the same compound, the composite z-score in [12] was -0.0501. The z-score in experiment [2] is -2.62 (inactive); in experiment [3], 0.411 (inactive); in experiment [4], 0.25 (inactive); in [5], 0.915 (inactive); in [11] it was -0.188 (inactive); in experiment [13] it was 0.0831 (inactive). Further, the z-score in [14] was -0.0709 (inactive); in experiment [15] it was -0.446 (inactive); in experiment [16], 0.0822 (inactive); in experiment [17], -0.493; in experiment [18], 0.33 (inactive); in experiment [19], 0.563 (inactive). The z-score in experiment [20] was -0.266.

The values are drawn from PubChem BioAssay.
